Measurements from the supplement of paper PMC6555819.

test system: PPARg DBDmut:RXRa IVT, anti-PPARg (DBD mutation: PPARg1 K132A/R137A, NR concentration 270 nM, RXRa partner concentration 90 nM); experiment: PBM binding z-score (relative to random genomic background probes); higher = stronger binding; sequences stand for … in GC…GCGATTGACAGCGTAGAATGAAGG
Method in brief: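 Binding z-scores take random background probes as their reference. They come from custom Agilent 4×180K protein-binding microarrays incubated 1 h with ligand-free nuclear receptor dimers, with antibodies against each partner (one per run) detecting binding. Scanned fluorescence was regression-normalized.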

| Sequence | PBM binding z-score |
| --- | --- |
| CGTCCAAGGTCAAGGTCGGTGAAAGAGACTCGAA | -0.058 |
| TCTTGTAGATCAATAGAGGTTCAGAAAGTGCGCT | 0.0591 |
| CCTACTGGGCCAACGTCATTGATCAGTCAAAGCA | -0.653 |
| AGAACGAGGGCACGCAGAGTTGATAGCAGAGTAG | 0.653 |
| GCCTATAGGTAATACAAGGTGAAAGTCCGATTGT | 0.858 |
| TAGCCTAGGTCATTGGGCGAGTATAGTACGCATC | 0.311 |
| ACAGACAGGTGAGTGAAGGTAACTAAGCTGGACG | -0.328 |
| TTACCAAGTTGAGCTGAGGTCGTTGATCCAACTC | -0.252 |
| TGAGTGAGGTTAAAGATCAGGGAACGTGGCGTCG | 0.365 |
| CCTCGGAGGACTGAAGGTCAGAGCTGTCCGCTTT | -2.59 |
| CCTACTGGGCCACGGTCATTGATCAGTCAAAGCA | -0.475 |
| GGAACGAGGACATTCGAGTTGATAGCATGGCGAT | -0.159 |
| CTACCAAGGAGAACAAGGTCGTTGATTACTATTC | -0.0895 |
| TCGAGTAGGTTGGGGGCATTCAGAATGGCGTCGA | 3.04 |
| CCAGATAGGTGAAAGGTAACTCAGTCTGGTACGC | 0.289 |
| ACTCGGAGGACAAAGGCCAGAGCTACGCCAGTGA | -0.91 |
| CAAACTAGGTCAAGTTCAAAGTCGGTTTGTGCCA | 3.54 |
| GTACCAAGGTGGATAGGTCGTTGATGAGTAGGCG | -1.52 |
| TCTGCTCGGTCAGTTGGTCAGCTAACGAGCTGCC | -0.215 |
| CATACAGTGTCAGCTAGGCCAGAGTAGGGACGGC | 0.171 |
| CGTCCAAGGACAAAGGTCAGTGAAGAGATGACGG | -0.53 |
| TCTATTACTTGATTAGGGCAACCGAAACAGCGGA | 0.681 |
